Data on 40 compounds can be found in PubChem BioAssay (EPA / NIEHS).

Records with an inconclusive call do not appear. Active and inactive are the calls of the source. How the source made its calls: active means hit-call score of the fitted dose curve at least 0.9, where 1 is the maximum; inconclusive means response in the unintended direction; inactive means score below 0.9.

A short description of this assay: Tanguay_ZF_120hpf_OTIC_legacy: (Legacy) Oregon State University Tanguay Lab 120 Hour Post-fertilization zebrafish Assay for Otic Vesicle Malformation (AID 2283639). The procedure:
Tanguay_ZF_120hpf_legacy is a whole embryo, multiplexed endpoint assay using zebrafish larvae exposed for 120 hours post fertilization on a 96-well plate.Tanguay_ZF_120hpf_OTIC_legacy is one of one assay component(s) measured or calculated from the Tanguay_ZF_120hpf_legacy assay. It is designed to make measurements of zebrafish development as detected with brightfield microscopy of developing zebrafish embryos.Data from the assay component Tanguay_ZF_120hpf_OTIC_legacy was analyzed into 1 assay endpoints. This assay endpoint, Tanguay_ZF_120hpf_OTIC_legacy, was analyzed in the positive analysis fitting direction relative to DMSO as the negative control and baseline of activity. Using a type of morphology reporter, gain-of-signal activity can be used to understand changes in developmentals as they relate to the whole embryo. To generalize the intended target to other relatable targets, this assay endpoint is annotated to the zebrafish development intended target family, where the subfamily is otic vesicle morphogenesis.
Zebrafish husbandry: Tropical 5D wild-type adult zebrafish were housed in at an approximate density of 1000 per 100 gallon tank at the Sinnhuber Aquatic Research Laboratory, Oregon State University, Corvallis, OR. Each tank was kept at standard laboratory conditions of 28C on a 14-h light/10-h dark photoperiod in fish water consisting of reverse osmosis water supplemented with a commercially available salt (Instant Ocean). Spawning funnels were placed into the tanks the night prior, and embryos were collected and staged. […] Ten microliters of each row of dilution plate 2 was added to 2 exposure plates. The final DMSO concentration used was 0.64% (vol/vol). Thirty-two embryos were also exposed to 5uM trimethyltin chloride (positive control). Plates were sealed to prevent evaporation and foil covered to reduce light exposure and kept in a 28C incubator. Embryos were statically exposed until 120 hpf. At 24 hpf, embryos were assessed for photomotor response using a custom photomotor response analysis tool (PRAT) and for developmental toxicity endpoints (MO24: mortality at 24 hpf, DP: developmental progression, SM: spontaneous movement, and NC: notochord distortion). At 120 hpf, locomotor activity was measured using Viewpoint Zebralab and assessed for 18 endpoints. Zebrafish acquisition and analysis program (ZAAP), a custom program designed to inventory, acquire, and manage zebrafish data, was used to collect developmental endpoints as either present or absent (i.e., binary responses were recorded). If mortality occurred for an embryo (at either 24 or 120 hpf), the non-mortality endpoints were not measured.
As for `CCCCCCCCCCCCCCCCCC(=O)O`, the call was inactive.

Regarding `CC(CO)OC(C)CO` (stereo not given) (tested in a mixture with another compound), the outcome was inactive.

In the case of `Nc1ccc2c(c1)C(=O)c1ccccc1C2=O`, the call was inactive.

In the case of `CCCCCCCCCCO`, the compound was classed as inactive.

In the case of `COc1ccc2c(c1)c(CC(=O)O)c(C)n2C(=O)c1ccc(Cl)cc1`, the compound was called inactive.

For the compound `Clc1cc(Cl)c(Cl)cc1Cl`, the outcome was inactive.

For `O=[N+]([O-])C(CO)(CO)CO`, the result was inactive.

On to `Cc1oc(-c2ccccc2)nc1CCOc1cccc2c1ccn2CCC(=O)O`, for which the compound was classed as inactive.

With `CCCCCCCCCCCCCCCC`, the compound was classed as inactive.

As to `Oc1ccc2c(c1)OC[C@@H](N1CCC(O)(c3ccc(F)cc3)CC1)[C@H]2O`, the compound was called inactive.

Consider `Cc1ccc(C(C)C)c(O)c1`, for which the outcome was inactive.

On to `Cc1cc(NC(=O)C(=O)O)cc(C)c1Oc1ccc(O)c2c1CCC2`, for which the result was inactive.

On to `CC(=O)OCCOCCOCCOC(C)=O`, for which the call was inactive.

`CN1CCCC1=O`: the compound was classed as inactive.

As for `COc1cc(-c2nc(NC(=O)c3cc4cc(C)cc(C)c4n3CC(=O)O)sc2CCC2CCCCC2)c(OC)cc1Cl`, the call was inactive.

As for `CCCCC(CC)COC(=O)CC(C(=O)OCC(CC)CCCC)S(=O)(=O)O` (stereo not given), the compound was classed as inactive.

For the compound `Cc1cccc(Nc2cc(Cl)nc(SCC(=O)O)n2)c1C`, the compound was called inactive.

Turning to `OC[C@@H](O)[C@@H](O)[C@H](O)[C@H](O)CO`, the outcome was inactive.

On to `O=C(N[C@@H](Cc1ccccc1)[C@@H](O)C(=O)N1C[C@@H](O)[C@@H](O)C1)c1cc2cc(Cl)ccc2[nH]1`, for which the outcome was inactive.

For `CCCCCCC(=O)OCC`, the outcome was inactive.

Consider `CC1(C)CC(N=C=O)CC(C)(CN=C=O)C1` (stereo not given), for which the compound was classed as inactive.

For the compound `Cc1ccc2ncccc2c1`, the call was inactive.

In the case of `O=c1[nH]cc(F)c(=O)[nH]1`, the outcome was inactive.

`CCCCN(CCCC)CCCC`: the outcome was inactive.

For the compound `CCNc1cccc(C)c1`, the call was inactive.

As for `C=CCc1ccc(O)c(OC)c1`, the compound was classed as inactive.

Turning to `CC(C)(C)c1cc(O)c(C(C)(C)C)cc1O`, the call was inactive.

As for `COc1cc(S(=O)(=O)O)c(C)cc1N=Nc1c(O)ccc2cc(S(=O)(=O)O)ccc12`, the result was inactive.

Regarding `O=C(O)CCCCC(=O)O`, the outcome was inactive.

As for `CCCCCCCCCCC`, the result was inactive.

In the case of `Cc1cccc([N+](=O)[O-])c1C`, the call was inactive.

As to `NC(=O)Cn1c(=O)cc(CCN2CCN(c3nccc4sccc34)CC2)c2ccc(F)cc21`, the compound was classed as inactive.

Take `C=CCOC(=O)c1ccccc1C(=O)OCC=C`: the result was inactive.

For the compound `CN1CCN(Cc2cc(-c3ccc4[nH]c(=O)oc4c3)co2)[C@@H](c2ccc(F)cc2)C1`, the outcome was inactive.

In the case of `Nc1nc(N)c2nc(CNc3ccc(C(=O)N[C@@H](CCC(=O)O)C(=O)O)cc3)cnc2n1`, the call was inactive.

In the case of `O=C(O)Cc1ccccc1Nc1c(Cl)cccc1Cl`, the outcome was inactive.

Take `COc1ccc(C)cc1N`: the outcome was inactive.

In the case of `O=C(OCCCCCOC(=O)c1ccccc1)c1ccccc1`, the outcome was inactive.

Turning to `Cc1nc(C)nc(N2C[C@@H](C)N(c3ccnc([C@@H](C)O)n3)[C@@H](C)C2)n1`, the compound was called inactive.

For `Cc1ccccc1Cl`, the result was inactive.
